Assay outcomes as filed in PubChem BioAssay.
An excerpt weighted towards active compounds, which were near 1.8% of everything screened.
RAD54 inh: inhibitors of human RAD54 branch migration. hit rate 0.14% among 360,000. inhibition, % at 10.4 µM. RAD54 Holliday junction branch migration, FAM/BHQ fluorescence. AID 602329;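 active = mean normalized replicate activity at least 40 and at least half of replicates scoring 40 or more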;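 note: inhibitors cause a drop in the FAM fluorescence signal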
CFTR F508del cor: correctors of CFTR F508del function in bronchial epithelial cells | activity (quench increase), % at 7.58 µM | AID 720511 | CFBE cells, YFP halide quenching; stimulated with forskolin plus potentiator P3; % fluorescence drop versus neutral controls | hit rate 0.36% among 350,000;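 active = mean added fluorescence quench of at least 8% versus neutral control, with both replicates also reaching 8%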;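 note: cells transiently co-express mutant CFTR-F508del with the halide-sensitive YFP; corrector assay measuring rescue of mutant channel to the surface after 24 h compound exposure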
RAD52 anneal inh: inhibitors of human RAD52 DNA annealing; P43351; inhibition, % at 18.7 µM; AID 651710; hit rate 0.46% among 360,000; recombinant RAD52 DNA annealing, FRET fluorescence;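 active = every replicate showing at least 50% inhibition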
Target sequence (P43351 whole entry, looked up): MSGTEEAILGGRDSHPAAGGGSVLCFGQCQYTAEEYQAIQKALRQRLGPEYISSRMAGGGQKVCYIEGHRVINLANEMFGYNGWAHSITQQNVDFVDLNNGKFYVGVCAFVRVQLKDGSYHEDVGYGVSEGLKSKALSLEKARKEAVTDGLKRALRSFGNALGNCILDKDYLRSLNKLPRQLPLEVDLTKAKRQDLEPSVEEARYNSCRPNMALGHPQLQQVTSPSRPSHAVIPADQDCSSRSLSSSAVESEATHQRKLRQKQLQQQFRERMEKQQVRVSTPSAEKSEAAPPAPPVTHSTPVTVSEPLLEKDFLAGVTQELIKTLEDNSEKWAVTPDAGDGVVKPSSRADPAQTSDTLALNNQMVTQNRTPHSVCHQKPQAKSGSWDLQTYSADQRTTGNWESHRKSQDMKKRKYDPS
INS-1E GSIS act: primary screen for activators of insulin secretion dependent on glucose, INS-1E cells, GLuc reporter luminescence. INS-1E GLuc reporter insulin secretion, 2-3 h. activation, % at 16.6 µM. hit rate 0.61% among 370,000. AID 743287;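 active = lowest replicate activation of at least 40%, so every replicate reaches that level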
EWS-Fli block: inhibitors of EWS/Fli oncoprotein transcriptional activity | inhibition, % at 12.6 µM | A673 NR0B1-luciferase reporter, viability-normalised | AID 651661 | hit rate 0.67% among 350,000;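 active = mean inhibition of at least 50% after viability correction, with every replicate also passing that limit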;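 note: firefly luciferase signal divided by Alamar Blue viability fluorescence both relative to DMSO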
LGR2 inh: inhibitors of bursicon-induced Drosophila LGR2 receptor cAMP signaling; hit rate 0.35% among 380,000; inhibition, % at 9.99 µM; HEK293 LGR2, CRE-luciferase, bursicon-stimulated, 4 h;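 active = drop in luminescence signal, shown as inhibition above about 50% in the replicate tests, limit read from the data, passing the limit was not always enough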;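 note: agonist challenge used bursicon conditioned medium at about half maximal strength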
Large screens that a line does not name were inactive.

COc1ccc(S(=O)(=O)NCCc2cn3cccc(C)c3n2)cc1OC	none
CC1(C)CC(=O)C=C(Nc2ccc(Cl)c(Br)c2)C1	none
Cc1ccccc1OCc1nnc(SCC(=O)Nc2ccc3c(c2)oc2ccccc23)n1C	INS-1E GSIS act 130.7 (no result: CFTR F508del cor, RAD52 anneal inh, EWS-Fli block, LGR2 inh)
Cc1ccc(OCC(=O)Nc2ccc3c(c2)ncn3C)cc1	CFTR F508del cor 22
CNC[C@@H]1OCc2cn(nn2)CCCC(=O)N([C@@H](C)CO)C[C@H]1C	none
C=CCn1c(C)nnc1SCC(=O)N1c2ccccc2NC(=O)C1(C)C	none (no result: INS-1E GSIS act)
CCNC(=O)c1cc2c(c(-c3cccc(-c4ccncc4)c3)n1)[C@H](CCO)N(S(=O)(=O)CC)C2	EWS-Fli block 55 (no result: RAD54 inh)
COc1ccc(/C=N/n2cnc3c([nH]c4ccc(F)cc43)c2=O)cc1CN1CCCC1	EWS-Fli block 57 (no result: RAD54 inh)
CN(C)Cc1cc2ccccc2c2c1COC2	none
COc1ccc(C2CC(c3cccs3)=NN2C(=O)c2ccccc2)cc1OC (centres undefined)	none
CC(C)Cn1c(=O)n(C)c(=O)c2[nH]cnc21	INS-1E GSIS act 73
COC(=O)c1cccc(NC(=O)c2ccc3c(c2)C(=O)N(C(C)(C)C)C3=O)c1	none
CC(=O)Nc1ccc(NC(=O)c2ccc(COc3ccc(C)cc3)o2)cc1	none
COc1ccc2c(c1OC)C(=O)OC2	none (no result: INS-1E GSIS act, LGR2 inh)
Cc1cccc(/C=N/NC(=O)c2ccc3c(c2)OCCO3)c1O	LGR2 inh 68
C[C@@H]1CN([C@@H](C)CO)S(=O)(=O)c2ccc(C#Cc3ccncc3)cc2O[C@H]1CN(C)C(=O)Nc1ccc2c(c1)OCO2	EWS-Fli block 71 (no result: LGR2 inh)
COc1ccc(-c2ccc(-c3nnn(CC(=O)N4CCOCC4)n3)cc2)cc1	none (no result: CFTR F508del cor, EWS-Fli block)
COc1ccc(CSc2n[nH]c(C)n2)cc1[N+](=O)[O-]	none (no result: RAD54 inh, CFTR F508del cor, RAD52 anneal inh, EWS-Fli block)
COc1ccc2c(c1)C(O)C(CO)C(C(=O)O)C2 (centres undefined)	CFTR F508del cor 10 (no result: RAD54 inh)
Cc1cc(C(=O)c2ccccc2)cc(C)c1O	CFTR F508del cor 11 (no result: RAD54 inh, INS-1E GSIS act)
CCC1(CC)NC(=O)N(CC(=O)OCC(=O)Nc2ccc(OC(F)(F)F)cc2)C1=O	none
C[C@@H]1CN([C@@H](C)CO)C(=O)c2cc(NC(=O)Nc3ccc(F)cc3)ccc2O[C@@H](C)CCCCO[C@H]1CN(C)C(=O)CCCN(C)C	RAD52 anneal inh 51.1
COc1ccc2c(c1)C(=O)N1[C@H]3c4cc(Cl)ccc4OC[C@@H]3[C@H](c3ccccc3)[C@]1(C)C(=O)N2	none (no result: RAD52 anneal inh)
COC(=O)C1=CN(c2ccc3c(c2)OCO3)C(N)=C(C#N)C1c1cccc(F)c1 (centres undefined)	CFTR F508del cor 11.2, EWS-Fli block 56.1 (no result: RAD54 inh)
COc1ccccc1N(CC(=O)NCC1CCCO1)C(=O)CNS(=O)(=O)c1ccc(Cl)cc1 (centres undefined)	INS-1E GSIS act 42
CCCCn1nc2cc(C(=O)NC[C@@H]3CCCO3)ccc2c1OCC	none
COc1ccc(OC)c(NC(=O)C2CCCCC2)c1	none (no result: RAD54 inh)
COc1cc2c(cc1OC)C(=O)N1[C@H]3c4cc(C)ccc4OC[C@@H]3[C@H](c3ccccc3)[C@]1(C)C(=O)N2	EWS-Fli block 58
CCCCCCCCN1C(=O)[C@@H](CC(=O)N2CCN(C(=O)c3ccco3)CC2)C[C@@]2(C(=O)OC)C1=C[C@H](C(C)(C)C)O[C@@H]2C	none (no result: RAD54 inh, INS-1E GSIS act)
CC(=O)N1CCN(c2nc(-c3cccs3)nc3ccccc23)CC1	INS-1E GSIS act 41 (no result: RAD54 inh)
Cc1cc(C(=O)NNC(=O)/C=C/c2ccco2)c(C)o1	none
O=C1NC(c2ccccc2)c2c(-c3ccccc3)n[nH]c21 (centres undefined)	INS-1E GSIS act 54 (no result: RAD54 inh)
CCCN(C)C[C@@H]1Oc2cc(C#Cc3ccncc3)ccc2S(=O)(=O)N([C@@H](C)CO)C[C@@H]1C	none
Cc1ccc(C(=O)NC(C#N)=C(Cl)Cl)cc1	EWS-Fli block 77, LGR2 inh 106 (no result: RAD54 inh)
CC1(C(=O)N2CCCCC2)CCN1C(=O)C1(c2ccccc2)CC1 (centres undefined)	INS-1E GSIS act 40
COCC(C)n1c(SCC(=O)N2CC(=O)Nc3ccccc32)nc2ccccc2c1=O (centres undefined)	CFTR F508del cor 14.6
COc1ccc(OCC(=O)N2CCN(c3nnc(-c4ccc(C)cc4)c4ccccc34)CC2)cc1	LGR2 inh 59
O=C(NCc1ccco1)c1cc(NS(=O)(=O)c2cccc([N+](=O)[O-])c2)ccc1O	LGR2 inh inconclusive (no result: RAD54 inh)
CC(NCC(O)COCCC12CC3CC(CC(C3)C1)C2)c1ccccc1 (centres undefined)	RAD52 anneal inh 55, INS-1E GSIS act 167
COc1ccc(C(CCNCc2ccc(OC(C)C)cc2)c2ccccc2OC)cc1 (centres undefined)	EWS-Fli block 58
COc1ccc(C(C)(O)c2nc(-c3ccccc3C)cs2)cc1 (centres undefined)	EWS-Fli block 60
Cc1nnc(SCCN2C(=O)c3ccccc3C2=O)nc1C	none (no result: RAD52 anneal inh)
COc1ccc(S(=O)(=O)N2CCCCN3[C@H](CO)[C@H](c4ccc(C5=CCCCC5)cc4)[C@H]3C2)cc1	RAD52 anneal inh 60 (no result: INS-1E GSIS act, LGR2 inh)
Cc1ccc(CNC(=O)CN2C(=O)NC3(CCCC3)C2=O)cc1	none (no result: RAD54 inh)
COc1ccccc1NC(=O)N1CCN(c2ccnc3cc(Cl)ccc23)CC1	none (no result: RAD54 inh)
COc1ccc2c(c1)c(/C=N/Nc1nc3ccccc3[nH]1)c(C)n2C	LGR2 inh 58.6
CC1(C)Cc2c(sc3nnn(CC(=O)Nc4ccccc4)c(=O)c23)CO1	none
CCNc1nc(NC(C)CC)nc(ON=C(C)C)n1 (centres undefined)	INS-1E GSIS act 56
COc1ccc(C2CC(c3cccs3)=NN2C(=O)CCl)cc1OC (centres undefined)	EWS-Fli block 58
CC(C)[C@H]1CC=CC[C@H](C)Oc2ccccc2C(=O)N(C)[C@H](C(C)C)C(=O)N1 (mixture of isomers)	none (no result: RAD54 inh, CFTR F508del cor, RAD52 anneal inh, EWS-Fli block, LGR2 inh)
COc1cccc(-c2ccc(C3[C@@H]4CN(C(=O)c5ccc(F)cc5)C[C@H]3N4)cc2)c1 (some centres undefined)	RAD52 anneal inh 52 (no result: RAD54 inh)
CC(=O)c1cccc(Nc2c3c(nc4ccccc24)CCC3)c1	CFTR F508del cor 14.8, EWS-Fli block 56.5
Cc1cccc(N(C)S(=O)(=O)c2ccc(-c3cc(C)no3)s2)c1	CFTR F508del cor 12, EWS-Fli block 54 (no result: INS-1E GSIS act)
O=C1c2[nH]nc(-c3ccccc3)c2C(c2ccccc2)N1c1ccccc1 (centres undefined)	INS-1E GSIS act 49 (no result: RAD54 inh)
Cc1ccc2[nH]c(C(=O)N/N=C/c3ccccc3C(=O)O)c(-c3ccccc3)c2c1	none
COc1cc(/C=C/C(=O)O)cc(S(=O)(=O)Nc2ccc3cn[nH]c3c2)c1OC	CFTR F508del cor 8.8
